This passage reports sensor-assay potency score (higher = more potent) results from the OligoGym collection.

Targets include FAM113A; FAM103A1; FABP9; FAM111A; FAM162A; FAM178A; FAM22F; FAM73A; FAN1; FANCF; FANCG; FBXL3; FCF1; FGF2; FGFR1; FGF23.
Common to all, as to experiment: pooled miR-30 sensor sort-seq; sequence = guide strand
Conditions in all cases: shRNA
Also: reference of the scale not given here.

TTCCAGAACATCCTCAAGGTAC yielded a sensor-assay potency score (higher = more potent) in the experiment with FAM113A of -0.46. In the experiment with FAM103A1, TTCTTGTCTGTGTTGCGGGTAG had a sensor-assay potency score (higher = more potent) of -0.368. Sequence TTCAACCACATCCCGCCGCAGG came in with a sensor-assay potency score (higher = more potent) with FAM113A of -1.27. In the experiment with FAM103A1, ATAATGTCCATATTGCTGGGGA registered a sensor-assay potency score (higher = more potent) of -0.0469. TTTTGGACGTGAATCATTGAGC: the sensor-assay potency score (higher = more potent) with FABP9 was -0.43.

In the experiment with FABP9, TTGATTGTTGTCTCTTTGCCAA yielded a sensor-assay potency score (higher = more potent) of -0.728.

Consider TAGCACTGTAGAAGTTCCCTTC, for which the sensor-assay potency score (higher = more potent) with FAM113A turned out to be 0.54.

Sequence TCTACTAGCAAACATCTCTTCA displayed a sensor-assay potency score (higher = more potent) in the experiment with FAM103A1 of -0.435. In the experiment with FABP9, TTTCTTTTGATTGTTGTCTCTT registered a sensor-assay potency score (higher = more potent) of 0.171.

As for TTTTCTGTGAATCTACTAGCAA, in the experiment with FAM103A1, the sensor-assay potency score (higher = more potent) was -0.323.

In the case of TTTCTGTGAATCTACTAGCAAA, the sensor-assay potency score (higher = more potent) with FAM103A1 was -1.27. On to TGGAAGTGGACCATGTCGCTTC, for which the sensor-assay potency score (higher = more potent) with FAM113A is -0.111. With TTTCCTTGTCTTTTAGCTCTTC, the sensor-assay potency score (higher = more potent) with FAM111A was determined as 0.0612. The sequence TATCTCTTTTCTGACAGCCTGG came in with a sensor-assay potency score (higher = more potent) with FAM111A of -0.766. TACTAGCAAACATCTCTTCAAA returned a sensor-assay potency score (higher = more potent) in the experiment with FAM103A1 of -1.05. Regarding TACTCTTTGATTCCTTCTGTGC, the sensor-assay potency score (higher = more potent) with FAM111A is -0.506. Consider AACATCTCTTCAAACTTTGGAA, for which the sensor-assay potency score (higher = more potent) in the experiment with FAM103A1 was -0.553. Turning to TTACATTTTTCATTGACTGAGT, in the experiment with FAM111A, the sensor-assay potency score (higher = more potent) was -0.373. TTTCTGGAGCAAGAGCACCAGG: in the experiment with FAM113A, the sensor-assay potency score (higher = more potent) was -1.16. TTTCCAATCATCATTCTCCAGA showed a sensor-assay potency score (higher = more potent) with FAM111A of -0.625. Take TGTCCTGGAAAGAACTTTCTGT: in the experiment with FABP9, the sensor-assay potency score (higher = more potent) is -0.208.

Turning to TAAAACAGCTTCCTGCTGCCAG, the sensor-assay potency score (higher = more potent) with FAM162A is -0.369. The same measure, in the same setting: next, TTAGAGATGAGGAAACATCTCT: 0.0745.

In the case of TTTGGTATCATAGATTCTCTTG, the sensor-assay potency score (higher = more potent) in the experiment with FAM178A was -0.0968.

Sequence TGAATGAATAGTGACTTCCTTC had a sensor-assay potency score (higher = more potent) with FAM178A of -0.297. Sequence TTTCTGAGCAGATGGAGACTGA showed a sensor-assay potency score (higher = more potent) in the experiment with FAM22F of -0.731.

In turn, AAGGACTTGAGTCCAACCTGGC came in with a sensor-assay potency score (higher = more potent) in the experiment with FAM22F of -0.389. In turn, TATCTTTATCAATATCATCAGC yielded a sensor-assay potency score (higher = more potent) with FAM73A of -1.22. Same read-out and setting: next, TAGCATAGTTACAAACTTGAGA: -0.258.

TAACATGATCGCATTATCTGAG gave a sensor-assay potency score (higher = more potent) in the experiment with FAN1 of 0.286.

TTGGAGTGTCTCCTCATCGGCG: the sensor-assay potency score (higher = more potent) in the experiment with FANCF was -0.931. TTTCTGAAGGTCATAGTGCAAA gave a sensor-assay potency score (higher = more potent) in the experiment with FANCF of -1.33. In the experiment with FAN1, TTCTTTGATACACTCTTGCTTT registered a sensor-assay potency score (higher = more potent) of -0.307.

As to TAAGCAACTGTCATCCTGCAGA, the sensor-assay potency score (higher = more potent) with FAN1 was determined as 0.0838. Regarding AAACCTATTGTGCAACTCCTCC, the sensor-assay potency score (higher = more potent) with FANCF is -0.726.

TAGACAGGAGACAGCGCTGGGT registered a sensor-assay potency score (higher = more potent) in the experiment with FANCF of -0.533. In turn, TAACTAGGAAACTCCATTCGGC came in with a sensor-assay potency score (higher = more potent) with FAN1 of -0.0842. TTCTACCTCAATGAGAAACTGC: the sensor-assay potency score (higher = more potent) with FANCG was -0.153. In the case of ATAGCCATTGAAGCGCAGCATG, the sensor-assay potency score (higher = more potent) with FANCF was -1.41.

Take TACTTCAAAATCTCCATCCTGC: in the experiment with FANCF, the sensor-assay potency score (higher = more potent) came out at 0.811. Still for that read-out and setting: next, TTTGGGTTCTCTCTATAGCCAT: -1.05; TTGAAACCTATTGTGCAACTCC: 0.168. On the same count and under the same terms, next, TGACAGAGGCTTTGAAACCTAT: -1.18. On the same count and under the same terms, next, TTGGGTTCTCTCTATAGCCATT: -1.39. ATAACTTCTGACCAGTAGCTGA showed a sensor-assay potency score (higher = more potent) with FAN1 of -0.771. For the sequence TATAGGAATGGTCACATTCCTA, in the experiment with FANCG, the sensor-assay potency score (higher = more potent) is -1.18. In the experiment with FANCF, TTGGGACTCAGTTCCAACCCAA came in with a sensor-assay potency score (higher = more potent) of -0.182. TTACATATAACTTCTGACCAGT came in with a sensor-assay potency score (higher = more potent) with FAN1 of 0.259. The sequence TTGCTGATTGATAAGCTTCTAC had a sensor-assay potency score (higher = more potent) with FAN1 of -0.452. Take TTTTGTAAACTATATATTCTAT: the sensor-assay potency score (higher = more potent) with FANCF is -0.511. Sequence TTCATCAGAGAGTCCTCCTGGA returned a sensor-assay potency score (higher = more potent) in the experiment with FANCF of 0.554. Consider TTGAACTTTTTACAGCTCGGAG, for which the sensor-assay potency score (higher = more potent) with FAN1 was -1.04.

For TAGAACTTTATCTTTCAGAGGT, the sensor-assay potency score (higher = more potent) with FANCF came to 0.316.

ATAGACAGGAGACAGCGCTGGG: the sensor-assay potency score (higher = more potent) in the experiment with FANCF was -0.33. The sequence TTGGTCATCTTAATCCAGCTTA yielded a sensor-assay potency score (higher = more potent) with FAN1 of 0.33. In the experiment with FANCG, ATAGAGTCAAGGCATCTTGGGC returned a sensor-assay potency score (higher = more potent) of -0.699.

Regarding TTGACCAACAGGACTGTTGAAA, the sensor-assay potency score (higher = more potent) with FAN1 was -0.462. Same read-out and setting: the same measure for TTTTTGAGAACTGTTCTCCAAA: -0.862.

Sequence TATCTTTCAGAGGTGGAGGGGC showed a sensor-assay potency score (higher = more potent) with FANCF of -0.0769.

TCTATAGCCATTGAAGCGCAGC gave a sensor-assay potency score (higher = more potent) with FANCF of -1.1. TTAGAACTTTATCTTTCAGAGG showed a sensor-assay potency score (higher = more potent) with FANCF of -1.12. The sequence TAGGCTCCGCTGGATATCCTGG returned a sensor-assay potency score (higher = more potent) with FANCG of -1.03. TTTCACATCTTGCACAGCCATT: the sensor-assay potency score (higher = more potent) with FAN1 was -1.51. Sequence TTGCAGACTATGGAGGAGCCCT came in with a sensor-assay potency score (higher = more potent) with FANCG of -1.08. As to ATGTGCACCGCAGACCGCCGGC, the sensor-assay potency score (higher = more potent) with FANCF is -1.25. As for TGGAAGTTCGCTAATCCCGGAA, the sensor-assay potency score (higher = more potent) in the experiment with FANCF is -0.728. Still for that read-out and setting: next, TTATCTTTCAGAGGTGGAGGGG: -0.733.

TTCAAAATCTCCATCCTGCGCT: in the experiment with FANCF, the sensor-assay potency score (higher = more potent) was found to be 0.034. On the same count and under the same terms, the same measure for AAGAGGTCTGTCCAGATGCTAA: -1.55. Same read-out and setting: next, TCTCTTGGAGTGTCTCCTCATC: -1.11. TTAATTATAATACATTTGCTTG gave a sensor-assay potency score (higher = more potent) with FBXL3 of -1.08. Same read-out and setting: the same measure for TATCACAAGCTGCTTCAGCTGA: -0.251. As to TTTTAGGTTTTAATCTATCCTT, the sensor-assay potency score (higher = more potent) with FCF1 was -0.595. In the experiment with FGF2, TATTAGATTCCAATCGTTCAAA had a sensor-assay potency score (higher = more potent) of -0.684. Still for that read-out and setting: the same measure for TAGACACAACTCCTCTCTCTTC: -0.65; for TAGCTTGATGTGAGGGTCGCTC: -0.132.

In the experiment with FGF2, TTAGAAGCCAGTAATCTTCCAT registered a sensor-assay potency score (higher = more potent) of 0.816. With TTACACATGAACTCCACGTTGC, the sensor-assay potency score (higher = more potent) with FGFR1 amounted to 0.903.

In the experiment with FGF2, TGAGGGTCGCTCTTCTCCCGGA had a sensor-assay potency score (higher = more potent) of -0.455. Same read-out and setting: the same measure for TTGCAGTACAGCCGCTTGGGGT: -1.34. In the experiment with FGF23, TAATGGGTCACTGGCCATCGGG gave a sensor-assay potency score (higher = more potent) of -1.63. ATCATGTACAGCTCGTTGGTGC: in the experiment with FGFR1, the sensor-assay potency score (higher = more potent) is -0.372.

Turning to TTGTAGACGATGACCGACCCCA, the sensor-assay potency score (higher = more potent) with FGFR1 is -0.237. For TTTGATAGACACAACTCCTCTC, in the experiment with FGF2, the sensor-assay potency score (higher = more potent) is 0.744.
